{"source": "PubChem BioAssay AID624330", "about": "(Southern Research Specialized Biocontainment Screening …, 2012)", "note": "In all, about 340,000 compounds went through this assay and about 2,100 (0.62%) were called active. A selection follows. Results with a measured potency or affinity are listed apart. Unmarked numbers belong to inactive results.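 How the source made its calls: active means first-screen hits whose inhibition reached a set limit at any dose in the follow-up dose series; inconclusive means inhibition above the set first-screen limit but never retested; inactive means the rest.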"}
{"target": "Rac GTPase-activating protein 1 (Homo sapiens) (UniProt Q9H0H5)", "sequence (Q9H0H5 whole entry, looked up)": "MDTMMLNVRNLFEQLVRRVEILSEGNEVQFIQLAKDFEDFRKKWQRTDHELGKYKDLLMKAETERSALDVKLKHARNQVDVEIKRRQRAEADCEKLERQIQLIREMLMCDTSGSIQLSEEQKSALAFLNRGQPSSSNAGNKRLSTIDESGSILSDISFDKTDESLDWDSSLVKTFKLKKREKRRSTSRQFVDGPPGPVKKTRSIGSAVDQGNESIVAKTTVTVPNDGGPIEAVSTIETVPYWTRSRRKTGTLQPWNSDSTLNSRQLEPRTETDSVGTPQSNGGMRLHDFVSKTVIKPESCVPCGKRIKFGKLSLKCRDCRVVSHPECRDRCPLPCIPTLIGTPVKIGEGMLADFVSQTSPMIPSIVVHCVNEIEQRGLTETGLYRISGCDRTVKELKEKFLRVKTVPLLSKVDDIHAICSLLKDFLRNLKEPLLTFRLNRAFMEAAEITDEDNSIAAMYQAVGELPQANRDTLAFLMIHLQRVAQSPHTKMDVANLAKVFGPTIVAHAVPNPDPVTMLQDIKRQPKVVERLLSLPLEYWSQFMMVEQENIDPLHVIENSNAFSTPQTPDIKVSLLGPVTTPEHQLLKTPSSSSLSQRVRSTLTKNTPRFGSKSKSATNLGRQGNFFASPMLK", "experiment": "MgcRacGAP GTPase-activating activity inhibitors, confirmation, biochemical, ADP Hunter fluorescence, primary and confirmatory (AID 624330);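 further: fluorescence reports GDP produced by GAP-driven GTP hydrolysis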", "settings": "MgcRacGAP-stimulated Rac1 GTP hydrolysis, at 30 µM, hits give high values, GST-tagged Rac1 F28L mutant substrate", "units": {"inhibition": "%"}}
{"smiles": "CC(=O)Nc1cccc(-c2csc(NCc3ccco3)n2)c1", "inhibition": 15.4}
{"smiles": "CC(=O)Nc1ccc(-c2csc(NCc3ccccc3)n2)cc1", "inhibition": 8.92}
{"smiles": "N/C(=N\\OC(=O)c1ccco1)c1cccc([N+](=O)[O-])c1", "inhibition": 6.07}
{"smiles": "CCn1cc(Cl)c(C(=O)Nc2nccs2)n1", "inhibition": 1.45}
{"smiles": "C=C(C)CSc1nnc(-c2ccc(OC)cc2)n1N", "inhibition": 5.76}
{"smiles": "O=C(N/N=C/c1ccc(C(F)(F)F)cc1)c1ccc(O)cc1", "inhibition": 8.28}
{"smiles": "O=C(Nc1ccccc1C(=O)N/N=C/c1ccco1)c1ccccc1", "inhibition": 7.26}
{"smiles": "O=C(O)c1ccc(C=NNC(=O)c2ccccc2NS(=O)(=O)c2cccs2)cc1", "inhibition": 7.04}
{"smiles": "CC(C)(C)c1cc(C(=O)N/N=C/c2ccc(F)cc2)n(-c2ccccc2)n1", "inhibition": 6.73}
{"smiles": "CC(C)(C)c1cc(C(=O)N/N=C/c2ccccc2O)n(-c2ccccc2)n1", "inhibition": 2.15}
{"smiles": "O=C(NN=Cc1ccc(F)cc1)c1ccccc1NS(=O)(=O)c1cccs1", "inhibition": 5.29}
{"smiles": "O=C(Nc1ccccc1C(=O)N/N=C/c1ccncc1)c1ccccc1", "inhibition": 9.96}
{"smiles": "O=C(N/N=C/c1cccc(C(F)(F)F)c1)c1ccc(O)cc1", "inhibition": 6.36}
{"smiles": "O=C(CSc1nnc(C2CC2)n1-c1ccccc1)NC1CCS(=O)(=O)C1", "note": "(configuration not stated)", "inhibition": -2.5}
{"smiles": "CCOC(=O)c1cc(C)nn1-c1nc(Cl)cc(OC)n1", "inhibition": 5.27}
{"smiles": "COC(=O)c1ccccc1NC(=O)Oc1ccc(C(C)C)cc1", "inhibition": 8.33}
{"smiles": "Cc1ccc(NS(=O)(=O)c2ccc(-n3cccn3)cc2)nc1", "inhibition": 4.91}
{"smiles": "COc1ccc(S(=O)(=O)N2CCCCC2)cc1NC(=O)C1CSC2(C)CCC(=O)N12", "note": "(configuration not stated)", "inhibition": 5.04}
{"smiles": "CC(C)(C)C(=O)NC(=S)NNC(=O)C(c1ccccc1)c1ccccc1", "inhibition": 6.5}
{"smiles": "O=C(O)CC/C(=N/NC(=O)CNC(=O)c1ccc2c(c1)OCCO2)c1ccccc1", "inhibition": 3.51}
{"smiles": "CCOC(=O)C(=O)Nc1cccc(C(=O)OCC)c1", "inhibition": -6.93}
{"smiles": "COc1ccc(/C=N/NC(=O)Nc2cccc3nsnc23)cc1OC", "inhibition": 6.64}
{"smiles": "COc1cc(C=NNC(=O)c2ccccc2NS(=O)(=O)c2cccs2)cc(OC)c1O", "inhibition": 9.93}
{"smiles": "COc1ccc(/C=N/NC(=O)Nc2cccc3nsnc23)cc1", "inhibition": -1.96}
{"smiles": "O=C(NN=Cc1c(F)cccc1F)c1ccccc1NS(=O)(=O)c1cccs1", "inhibition": 3.9}
{"smiles": "CC(NC(=O)c1ccccc1)C(=O)N/N=C/c1ccc(O)cc1", "note": "(configuration not stated)", "inhibition": 27}
{"smiles": "O=C(NN=Cc1cc(Br)c(O)c(Br)c1)c1ccccc1NS(=O)(=O)c1cccs1", "inhibition": 15.4}
{"smiles": "COc1ccc(C=NNC(=O)c2ccccc2NS(=O)(=O)c2cccs2)cc1O", "inhibition": 12.1}
{"smiles": "COc1ccccc1/C=N/NC(=O)C(NC(=O)c1ccccc1)=C(C)C", "inhibition": 4.44}
{"smiles": "COc1ccc(-c2cc(-c3ccccc3)nc(N3CCCC3)n2)cc1OC", "inhibition": 3.15}
{"smiles": "Cc1cc(C)c(C)c(S(=O)(=O)NCCCN2CCCC2=O)c1C", "inhibition": 5.47}
{"smiles": "CC(C)(C)c1ccc(N2C(=O)CC(c3ccccc3)C2=O)cc1", "note": "(configuration not stated)", "inhibition": 4.86}
{"smiles": "Cc1nc(N2CCN(C(=O)c3ccco3)CC2)c(C#N)c2c1CCCC2", "inhibition": 5.84}
{"smiles": "CCOCC(=O)N1CCN(Cc2ccc3c(c2)OCO3)CC1", "inhibition": -16}
{"smiles": "COc1ccccc1C(=O)N1CCN(Cc2ccc3c(c2)OCO3)CC1", "inhibition": 2.13}
{"smiles": "COc1cccc(C(=O)N2CCN(Cc3ccc4c(c3)OCO4)CC2)c1OC", "inhibition": 9.39}
{"smiles": "Cc1cc(C)cc(C(=O)N2CCN(Cc3ccc4c(c3)OCO4)CC2)c1", "inhibition": 0.95}
{"smiles": "CCOC(=O)N1CCN(Cc2ccc3c(c2)OCO3)CC1", "inhibition": 11.9}
{"smiles": "COc1cccc(C(=O)N2CCN(Cc3ccccc3Br)CC2)c1", "inhibition": 21.5}
{"smiles": "COc1cc(OC)cc(C(=O)N2CCN(Cc3ccccc3C(F)(F)F)CC2)c1", "inhibition": 11.6}
{"smiles": "COc1cc(C(=O)N2CCN(Cc3ccc4c(c3)OCO4)CC2)cc(OC)c1OC", "inhibition": 13.3}
{"smiles": "Cc1ccccc1NC(=O)N1CCCC1C(=O)NCc1cccs1", "note": "(configuration not stated)", "inhibition": 11.4}
{"smiles": "CC(=O)Nc1ccc(CN2CCc3c([nH]c4ccccc34)C2C(C)(C)C)cc1", "note": "(configuration not stated)", "inhibition": 6.78}
{"smiles": "CCCc1n[nH]c2c1/C(=N/O)CC(c1ccccc1)C2", "note": "(configuration not stated)", "inhibition": 12.8}
{"smiles": "COc1cc(C)c(S(=O)(=O)N2CCCC2)cc1C", "inhibition": 4.75}
{"smiles": "CN(Cc1ccccc1)C(=O)COC(=O)c1ccc(S(=O)(=O)N(C)C)cc1", "inhibition": 9.46}
{"smiles": "O=C1C=C(c2ccccc2)C(O)(c2ccccc2)C1", "note": "(configuration not stated)", "inhibition": 4.42}
{"smiles": "CC1CN(C(=O)CS(=O)(=O)Cc2ccc(Cl)cc2)CC(C)O1", "note": "(configuration not stated)", "inhibition": 6.85}
{"smiles": "O=C(/C=C/Nc1ccc(F)cc1)c1ccc(Oc2ncccn2)cc1", "inhibition": 10.5}
{"smiles": "CCCCNS(=O)(=O)c1ccc2nc(SCC(=O)Nc3sccc3C#N)[nH]c2c1", "inhibition": 4.59}
{"smiles": "COC(=O)C1CCN(C(=O)Cc2ccc(OC)c(OC)c2)CC1", "inhibition": -0.01}
{"smiles": "COc1ccc(Cc2nnc(NC(=O)Cc3cccs3)s2)cc1OC", "inhibition": 4.75}
{"smiles": "O=C(Cc1cccs1)Nc1nnc(Cc2ccccc2)s1", "inhibition": 22.3}
{"smiles": "CC1=NNC(=O)C1CC(=O)N/N=C(\\C)c1cccs1", "note": "(configuration not stated)", "inhibition": 3.05}
{"smiles": "O=C(CCN1C(=O)c2cccc3cccc(c23)C1=O)Nc1ccccc1", "inhibition": 2.77}
{"smiles": "C=CCN1C(=O)CSC1=Nc1ccc(C(=O)O)cc1", "inhibition": 6.53}
{"smiles": "CN1C(=O)CSC1=Nc1ccc(F)cc1", "inhibition": 4.45}
{"smiles": "COc1ccc(N=C2SCC(=O)N2c2ccc(OC)cc2)cc1", "inhibition": -0.28}
{"smiles": "C=CCN1C(=O)CSC1=Nc1cccc(O)c1", "inhibition": 3.76}
{"smiles": "O=C(NCCN1C(=O)S/C(=C\\c2ccccc2Cl)C1=O)C1=COCCO1", "inhibition": 3.87}
{"smiles": "COc1cc2c(cc1OC)C(C)N(C(=S)Nc1ccccc1)CC2", "note": "(configuration not stated)", "inhibition": 7.46}
{"smiles": "NC(c1ccncc1)c1ccc(Cl)cc1", "note": "(configuration not stated)", "inhibition": 13.9}
{"smiles": "O=C(O)c1cccc(N2CCCC2)c1", "inhibition": 15.6}
{"smiles": "COC(=O)c1cccc(N2CCCC2=O)c1", "inhibition": 9.18}
{"smiles": "O=C(O)c1cccc(N2CCCC2=O)c1", "inhibition": 5.07}
{"smiles": "COC(=O)c1cccc(N2C(=O)c3ccccc3S2(=O)=O)c1", "inhibition": 0.68}
{"smiles": "CCCN(CCC)Cc1c(C(=O)N/N=C/CCc2ccccc2)nnn1-c1nonc1N", "inhibition": 11.3}
{"smiles": "Nc1ncc2c(n1)CCN(c1ccc([N+](=O)[O-])cc1)C2", "inhibition": 7.74}
{"smiles": "CC[C@H](C)[C@@H](C(=O)N1CCNCC1)n1cc([C@@H](N)CC(C)C)nn1", "inhibition": 0.32}
{"smiles": "O=C(O)c1cccc(N/N=C/c2cccc3ccccc23)c1", "inhibition": 8.13}
{"smiles": "CC(C)(C)c1ccc(/C=N/Nc2cccc(C(=O)O)c2)cc1", "inhibition": 6.23}
{"smiles": "O=C(O)c1cccc(N/N=C/c2cn(-c3ccccc3)nc2-c2cccs2)c1", "inhibition": 3.09}
{"smiles": "CN(C)c1ccc(/C=N/Nc2cccc(C(=O)O)c2)cc1", "inhibition": -3.06}
{"smiles": "O=C(O)c1cccc(N/N=C/c2ccc(-c3ccccc3)cc2)c1", "inhibition": -7.28}
{"smiles": "Cc1ccsc1/C=N/NC(=O)Nc1ccccc1", "inhibition": 1.94}
{"smiles": "Cc1ccc(NC(=O)CN2C(=O)NC3(CCc4ccccc43)C2=O)cc1", "note": "(configuration not stated)", "inhibition": -6.82}
{"smiles": "CC(=O)c1ccc(NC(=O)CN2C(=O)NC3(CCc4ccccc43)C2=O)cc1", "note": "(configuration not stated)", "inhibition": 1.63}
{"smiles": "CCOc1cccc(NC(=O)c2ccc(S(=O)(=O)N3CCCC3)cc2)c1", "inhibition": 3.15}
{"smiles": "O=S(=O)(c1ccccc1)c1nc(-c2ccco2)oc1NCCCN1CCOCC1", "inhibition": 8.7}
{"smiles": "O=C(/C=C/c1ccc(Cl)cc1Cl)Nc1cccc(S(=O)(=O)NC2=NCCCCC2)c1", "inhibition": 5.67}
{"smiles": "Nc1cc(Cl)ccc1Oc1ccccc1", "inhibition": 11.6}
{"smiles": "Nc1cc(Cl)ccc1Oc1ccc(Cl)cc1", "inhibition": 0.58}
{"smiles": "COc1ccc(C(=O)COC(=O)CNC(=O)c2ccccc2)cc1F", "inhibition": 4.02}
{"smiles": "CCOC(=O)c1cnc(SCC(=O)Nc2cc(OC)ccc2OC)nc1N", "inhibition": 3.73}
{"smiles": "CSCCC(NC(=O)c1ccccc1Cl)C(=O)NCc1ccncc1", "note": "(configuration not stated)", "inhibition": 6.71}
{"smiles": "CC1CCCN(CCCOc2ccccc2-c2ccccc2)C1", "note": "(configuration not stated)", "inhibition": 18.1}
{"smiles": "CC1CCCN(CCOc2ccc(Br)cc2)C1", "note": "(configuration not stated)", "inhibition": 12}
{"smiles": "O=C(/C=C/c1ccco1)NCC1CCCO1", "note": "(configuration not stated)", "inhibition": 19.1}
{"smiles": "CC(C)(C)C(=O)Cn1c(=O)n(-c2ccc(F)cc2F)c(=O)c2sccc21", "inhibition": 13.1}
{"smiles": "CNC(=S)N1N=C(c2ccc(C)cc2)CC1c1ccc(OC)c(OC)c1", "note": "(configuration not stated)", "inhibition": 2.99}
{"smiles": "CC(=O)C[C@H]1c2cc(C(F)(F)F)ccc2S(=O)(=O)N1c1ccc(N(C)C)cc1", "inhibition": 16.3}
{"smiles": "COC(=O)C[C@H]1c2cc(F)ccc2S(=O)(=O)N1c1ccc(N(C)C)cc1", "inhibition": 22.8}
{"smiles": "COc1ccc(-n2ncc3c2CC(C)(C)CC3NC(=O)CCn2cncn2)cc1", "note": "(configuration not stated)", "inhibition": 4.79}
{"smiles": "COc1ccc(-n2c(=O)c3c(C)c(C)sc3n(Cc3cccc(F)c3)c2=O)c(OC)c1", "inhibition": 9.42}
{"smiles": "CC(=O)Nc1ccc(NS(=O)(=O)c2ccccc2)cc1", "inhibition": 5.08}
{"smiles": "CC(=O)Nc1ccccc1", "inhibition": 3.65}
{"smiles": "O=C(Nc1ccccc1)c1ccccc1OCc1ccc(F)cc1", "inhibition": 13.5}
{"smiles": "CC(C)(C)CC(=O)Nc1ccc(C(N)=O)cc1", "inhibition": 5.87}
{"smiles": "CC(=O)Nc1cccc(NC(=O)c2ccccc2OCc2ccccc2)c1", "inhibition": 9.89}
{"smiles": "Cc1cccc(NC(=O)CC(C)(C)C)c1", "inhibition": 5.55}
{"smiles": "CC(=O)Nc1ccc(NC(=O)Nc2ccccc2)cc1", "inhibition": -3.27}
{"smiles": "Cc1ccc(S(=O)(=O)Nc2ccc(Nc3ccccc3)cc2)cc1", "inhibition": 24.2}
